The source of these data is PubChem BioAssay (NCATS).

For experiment [1], the target named is Nucleoprotein (Lymphocytic choriomeningitis virus (strain Armstrong)) (UniProt P09992). The experiment can be described thus: qHTS for Inhibitors of the Functional Ribonucleoprotein Complex (vRNP) of Lymphocytic Choriomeningitis Arenaviruses (LCMV): LCMV Primary Screen - GLuc reporter signal (AID 1347086; calls by dose curve; also: nearly all actives have a fitted effect of over 70% in size; also: potency is read from the fitted curve at half-maximal effect). For orientation: qHTS replaces the single test concentration by a dilution series.

Experiment [2] is described as follows: Cytotoxicity counterscreen for inhibitors of SARS-CoV-2 cell entry (AID 1645845; calls by dose curve; also: nearly all actives have a fitted effect of over 50% in size). In a few lines: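 HEK293-ACE2 cells (Expi293F stably expressing human ACE2) seeded overnight, then compound for 1 h plus 48 h at 37C. Viability as ATP content by luminescence; normalized to wells with cells and media-only wells.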
A general note: Counterscreens check selectivity or assay interference.

The nature of experiment [3]: Primary qHTS to identify inhibitors of SARS-CoV-2 cell entry (AID 1645846; calls by dose curve; also: nearly all actives have a fitted effect of over 45% in size). Particulars: activity change, negative = inhibition: at 57.1 µM (top of the series) unless noted. In a few lines:
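Data are normalized to wells receiving SARS-CoV-2-S pseudoparticles and those given bald particles. Entry signal was luciferase luminescence in stable hACE2 Expi293F cells, 48 hr post-infection, after 1 hr compound pretreatment.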

The target of experiment [4] is Metallo-beta-lactamase type 2 (Klebsiella pneumoniae) (UniProt C7C422). The experiment can be described thus: qHTS to identify inhibitors of the New Delhi Metallo-beta-lactamase (NDM): assay validation screen against the NCATS LOPAC Collection (AID 1794843).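 Also: nitrocefin turnover by NDM-1 measured as 485 nm absorbance at plateau.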 In a few lines:
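NDM-1 at 2 nM final in 50 mM HEPES pH 7.0 with 1 uM ZnSO4 and 0.01% Tween20 was preincubated with library compounds in DMSO. Nitrocefin (50 uM stock) was then added, and absorbance at 485 nm was read at the kinetic plateau.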

The next experiment concerns the target Furin (Homo sapiens) (UniProt P09958). The experiment can be described thus: Furin counterscreen qHTS for Zika virus inhibitors (AID 1347149).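 Also: purified recombinant full-length human furin enzyme at 5 nM; fluorescence gain from furin cutting a BOC-RVRR-AMC peptide substrate over 15 min; top concentration of the series differs between compounds; nearly all actives have a fitted effect of over 70% in size.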 In a few lines:
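Fluorogenic cleavage of BOC-RVRR-AMC (2 microM final, Km ~15 µM) was monitored (ex 340, em 450 nm) at 37C after 15 min RT preincubation of 5 nM furin with compounds in HEPES pH 7.0 buffer with CaCl2 and Triton X-100. Percent inhibition was fitted to a 4-parameter Hill curve.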

The test system of experiment [5] is Zika virus NS2B-NS3 protease (unlinked). The experiment can be described thus: Optimization of GU AMC qHTS for Zika virus inhibitors: Unlinked NS2B-NS3 protease assay (AID 1347151). Also: nearly all actives have a fitted effect of over 80% in size. Put shortly: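 Percent inhibition is derived from the 15-min change in AMC fluorescence, normalized against no-inhibitor and no-enzyme controls, then fitted to a 4-parameter Hill curve. Aprotinin was the intraplate control.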

Experiment [6] can be described thus: Vero cells viability qHTS for Zika virus inhibitors (AID 1347167). Put shortly: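 Cells seeded at 2.5 x 10^5 cells/mL in DMEM with 4% FBS and attached overnight at 37 degrees C, then exposed to compound for 24 to 48 hours. Viability read as ATP content by CellTiter Glo luminescence.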
A short description of experiment [7]: Tertiary RLuc qRT-PCR qHTS assay for Zika virus inhibitors (AID 1347169). Also: potency is read from the fitted curve at half-maximal effect; nearly all actives have a fitted effect of over 55% in size. In a few lines:
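Orthogonal cell-based infection assay using recombinant ZIKV-RLuc (Cambodian) in Vero cells; compound added prior to virus at MOI 1-2. Incubation lasts 48-72 hrs at 37 degrees C before live-cell Renilla substrate is added and luminescence measured.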
(In general: Quantitative PCR measures a nucleic acid by following its amplification.)

Experiment [8] concerns Zika virus NS2B-NS3 protease. The experiment can be described thus: Primary screen GU AMC qHTS for Zika virus inhibitors (AID 1347154). Also: nearly all actives have a fitted effect of over 70% in size. In a few lines: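 Unlinked Zika NS2B hydrophilic domain–NS3 protease complex at 25 nM in 10 mM Tris-HCl pH 8.0, 0.01% Tween 20, with an AMC peptide substrate. Fluorescence change (340/450 nm) over 15 min at room temperature, normalized to controls, fitted to 4-parameter Hill.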

Results filed as inconclusive are left out. A call without a number means that no potency is given here. The source made the active and inactive calls. Unless noted, calls follow the shape of the dose curve; as a rule, active = well fitted curve in the direction sought with a large enough effect; inconclusive = small, poorly fitted or top-dose-only effect, or another doubt; inactive = no such curve, though single readings can be large; an effect the other way counts as inactive or inconclusive.

Chain of Nucleoprotein (Lymphocytic choriomeningitis virus (strain Armstrong)) (P09992 whole entry, looked up): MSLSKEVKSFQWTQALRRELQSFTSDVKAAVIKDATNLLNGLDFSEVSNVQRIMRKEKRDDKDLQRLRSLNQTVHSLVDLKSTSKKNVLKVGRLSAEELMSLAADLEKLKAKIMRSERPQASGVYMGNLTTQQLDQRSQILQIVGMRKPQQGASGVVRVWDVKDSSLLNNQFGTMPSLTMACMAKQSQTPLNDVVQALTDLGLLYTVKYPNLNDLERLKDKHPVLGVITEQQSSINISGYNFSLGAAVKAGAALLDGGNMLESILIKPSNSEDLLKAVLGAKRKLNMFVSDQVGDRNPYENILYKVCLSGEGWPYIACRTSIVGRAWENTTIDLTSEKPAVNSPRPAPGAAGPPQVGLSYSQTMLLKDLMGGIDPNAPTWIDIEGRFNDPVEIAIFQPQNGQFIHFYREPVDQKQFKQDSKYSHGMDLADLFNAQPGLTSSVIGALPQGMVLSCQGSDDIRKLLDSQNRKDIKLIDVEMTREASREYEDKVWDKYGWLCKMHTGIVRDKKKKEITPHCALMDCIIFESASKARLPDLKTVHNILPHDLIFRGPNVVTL
Chain of Furin (Homo sapiens) (P09958 whole entry, looked up): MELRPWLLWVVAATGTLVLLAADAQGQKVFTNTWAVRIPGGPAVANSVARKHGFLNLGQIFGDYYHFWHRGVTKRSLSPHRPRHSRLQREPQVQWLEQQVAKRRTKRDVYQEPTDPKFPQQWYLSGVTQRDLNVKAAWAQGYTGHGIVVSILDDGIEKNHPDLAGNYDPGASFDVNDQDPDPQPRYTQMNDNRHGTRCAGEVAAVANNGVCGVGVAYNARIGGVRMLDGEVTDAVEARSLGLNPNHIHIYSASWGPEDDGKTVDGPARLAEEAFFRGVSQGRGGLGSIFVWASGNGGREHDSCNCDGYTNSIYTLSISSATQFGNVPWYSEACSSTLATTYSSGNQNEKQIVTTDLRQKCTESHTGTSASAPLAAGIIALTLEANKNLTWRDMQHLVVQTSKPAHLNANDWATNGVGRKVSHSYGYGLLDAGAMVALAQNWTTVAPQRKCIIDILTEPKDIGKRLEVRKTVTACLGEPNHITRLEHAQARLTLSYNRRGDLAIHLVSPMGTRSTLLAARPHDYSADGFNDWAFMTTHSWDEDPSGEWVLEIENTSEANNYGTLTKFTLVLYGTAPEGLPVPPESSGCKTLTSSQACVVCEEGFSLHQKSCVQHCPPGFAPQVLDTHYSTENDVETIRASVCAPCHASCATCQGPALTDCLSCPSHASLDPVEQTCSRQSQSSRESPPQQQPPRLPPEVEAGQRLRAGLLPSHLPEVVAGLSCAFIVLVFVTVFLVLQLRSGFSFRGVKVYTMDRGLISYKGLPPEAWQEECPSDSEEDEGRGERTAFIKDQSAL
Chain of Metallo-beta-lactamase type 2 (Klebsiella pneumoniae) (C7C422 whole entry, looked up): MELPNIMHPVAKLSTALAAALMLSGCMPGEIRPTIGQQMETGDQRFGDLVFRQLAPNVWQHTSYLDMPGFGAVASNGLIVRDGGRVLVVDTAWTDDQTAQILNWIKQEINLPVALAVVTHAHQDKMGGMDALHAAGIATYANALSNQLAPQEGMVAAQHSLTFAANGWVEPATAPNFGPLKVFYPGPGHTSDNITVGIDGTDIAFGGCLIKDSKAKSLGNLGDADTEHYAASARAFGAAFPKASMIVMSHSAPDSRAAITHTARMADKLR

Take `Cc1ccc2c(=O)c3cccc(CC(=O)O)c3oc2c1C`: the Potency in [1] is 38.5 µM (active). For the same molecule, the Potency result in experiment [2] was “inactive”. Besides, the activity change, negative = inhibition in experiment [3] is -28.2%.
Consider `COc1ccc(Cn2ccc3ccc(C(=O)NO)cc32)cc1`, for which the Potency result in experiment [1] and in experiment [2] was “inactive” in each case.
On to `C/C=C/CC(C)C(O)C1C(=O)NC(CC)C(=O)N(C)CC(=O)N(C)C(CC(C)C)C(=O)NC(C(C)C)C(=O)N(C)C(CC(C)C)C(=O)NC(C)C(=O)NC(C)C(=O)N(C)C(CC(C)C)C(=O)N(C)C(CC(C)C)C(=O)N(C)C(C(C)C)C(=O)N1C` (centres undefined), for which the Potency entry in [1] is “inactive”. Also, the result in [4] was inactive.
For `C[C@H]1O[C@@H](O[C@H]2[C@@H](O)C[C@@H](O[C@H]3[C@@H](O)C[C@H](O[C@H]4CC[C@@]5(C)[C@H](CC[C@@H]6[C@@H]5CC[C@]5(C)[C@@H](C7=CC(=O)OC7)CC[C@]65O)C4)O[C@@H]3C)O[C@@H]2C)C[C@H](O)[C@@H]1O`, the Potency result (with Furin (Homo sapiens); in experiment [6]) was “inactive” throughout. Also, the outcome in [5] was inactive. Moreover, the Potency in [7] was 53.7 nM (active).
For the molecule `COc1ccc(-c2cc(=O)c3c(O)cc(O[C@@H]4O[C@H](CO[C@@H]5O[C@@H](C)[C@H](O)[C@@H](O)[C@@H]5O)[C@@H](O)[C@H](O)[C@@H]4O)cc3o2)cc1O`, the Potency in experiment [1] is 10.9 µM (active).
With `Cc1ccc2c(c1)C1(CCN(CCc3nc(-c4ccccc4)oc3C)CC1)OC(=O)N2`, in experiment [8], the Potency entry is “inactive”.
On the same count and under the same terms, the value for `Cc1c(C(=O)c2cccc3ccccc23)c2cccc3c2n1[C@@H](CN1CCOCC1)CO3` was “inactive”.
